# Publication PMC5540273 (PLoS ONE, 2017)
# Assays:
# Conditions in all cases: concentration: 1 μM, replicates: in singlicate; n = 1
# IRAK3 = test system: IRAK3
# IRAK4 = test system: IRAK4
# ITK = test system: ITK
# [1] = test system: JAK1(JH1domain-catalytic)
# [2] = test system: JAK1(JH2domain-pseudokinase)
# [3] = test system: JAK2(JH1domain-catalytic)
# [4] = test system: JAK3(JH1domain-catalytic)
# JNK1 = test system: T1, JNK1
# T1 construct: gene MAPK8
# JNK2 = test system: T2, JNK2
# T2 construct: gene MAPK9
# JNK3 = test system: T3, JNK3
# T3 construct: gene MAPK10
# KIT-autoinhibited = test system: KIT-autoinhibited
# KIT = test system: KIT
# LATS1 = test system: LATS1
# LATS2 = test system: LATS2
# LCK = test system: LCK
# LIMK1 = test system: LIMK1
# LIMK2 = test system: LIMK2
# LKB1 = test system: T4, LKB1
# T4 construct: gene STK11
# LOK = test system: T5, LOK
# T5 construct: gene STK10
# LRRK2 = test system: LRRK2
# 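Note: KINOMEscan kinase panel screen.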
SMILES,%Inh (IRAK3) [%],%Inh (IRAK4) [%],%Inh (ITK) [%],%Inh [1] [%],%Inh [2] [%],%Inh [3] [%],%Inh [4] [%],%Inh (JNK1) [%],%Inh (JNK2) [%],%Inh (JNK3) [%],%Inh (KIT-autoinhibited) [%],%Inh (KIT) [%],%Inh (LATS1) [%],%Inh (LATS2) [%],%Inh (LCK) [%],%Inh (LIMK1) [%],%Inh (LIMK2) [%],%Inh (LKB1) [%],%Inh (LOK) [%],%Inh (LRRK2) [%]
Cc1ccc(NC(=O)c2ccnc(N3CCN(C)CC3)c2)cc1-c1ccc(C(=O)NCC2CC2)cc1 [GW775604],0,0,0,0,27,2,0,0,0,0,0,27,0,0,0,0,0,28,9,0
Cc1ccc(C(=O)NCC(N)=O)cc1-n1c(C)cc(OCc2ccc(F)cc2F)c(Br)c1=O,15,0,22,0,49,0,4,0,0,0,0,6,13,0,25,16,0,0,26,0
Cc1cn2c(=O)cc(N3CCOCC3)nc2n1Cc1cccc(Cl)c1Cl [GSK2334006],13,5,14,2,0,2,0,18,16,6,0,39,0,0,46,0,6,0,0,30
CSc1ccc(-c2cc3ncnc(SCC(=O)O)c3s2)cc1,0,9,0,1,0,0,0,5,10,0,0,51,7,4,0,0,0,0,19,0
Cc1cccc(Cn2ccn3c(=O)cc(N4CCOCC4)nc23)c1 [GSK2297542],20,7,24,14,0,0,0,17,31,8,1,38,28,10,26,2,10,21,0,0
COc1cc2c(cc1OCCN1CCN(C)CC1)ncc1c3ccc(C#N)cc3[nH]c21,84,100,38,0,60,52,93.4,19,0,0,71,83,0,20,57,0,0,29,33,98.8
CN1c2ccc(NCc3ccc(F)cc3)cc2-c2c(cnn2C)S1(=O)=O,0,0,0,0,11,1,0,0,0,0,0,24,0,0,4,0,0,23,0,0
O=c1cc(N2CCOCC2)nc2n(Cc3cccc(Cl)c3Cl)c(C3CC3)nn12 [GSK2358994],0,0,4,9,3,6,0,19,0,0,15,0,0,27,23,9,8,15,0,0
O=C(Nc1cccc(-c2nn3ncccc3c2-c2ccnc(Nc3cccc(C(F)(F)F)c3)n2)c1)c1c(F)cccc1F [GSK299495],0,21,23,22,0,0,0,31,27,14,0,98.7,13,6,98.2,9,0,0,96.6,0
O=C(NCCNc1ccnc(Nc2ccc(F)cc2)n1)c1cc2ccccc2s1 [GSK1379874],0,10,6,12,0,0,0,13,0,0,0,0,0,0,12,0,25,1,0,0
